Data on 23 molecules can be found in PubChem BioAssay (NCATS).

Inconclusive results are not listed. Values without a mark were called inactive. Active and inactive are the calls of the source. Calls come from the whole dose curve; as a rule, active = well fitted cell-killing curve with a large enough effect; inconclusive = small, poorly fitted or top-dose-only effect, or effect the other way; inactive = no such curve, though single readings can be large or run the other way.

The nature of test [1]: Viability qHTS for spleen associated tyrosine kinase inhibitor (SYKi) naive MV4-11 cells (AID 1963823). Note: nearly all actives have a fitted effect of over 40% in size. Particulars: MV4-11 AML viability, CellTiter-Glo luminescence, 72 h; series mostly up to 45 µM. In a few lines: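 Cells: MV4-11, SYK inhibitor naive, 500 per well. Treatment: library compounds, 72 hr, 37 C, 5% CO2. Read-out: CellTiter-Glo luminescence after 10 min RT.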

A short description of test [2]: Viability qHTS for spleen associated tyrosine kinase inhibitor (SYKi) drug resistant MV4-11 cells (AID 1963824). Note: nearly all actives have a fitted effect of over 35% in size. Particulars: SYKi-resistant MV4-11 viability, CellTiter-Glo, 72 h; series mostly up to 45 µM. In a few lines: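 SYK-inhibitor-resistant MV4-11 AML cells were seeded at 500 per well onto compound and cultured 72 hours (37 °C, 5% CO2). CellTiter-Glo was then added, and after 10 min at room temperature, luminescence gave viability.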
(Quantitative high-throughput screening tests each substance at several concentrations.)
Potency is the fitted concentration of half-maximal effect.

As for `CC1(C)CC[C@]2(C(=O)O[C@@H]3O[C@H](CO)[C@@H](O)[C@H](O)[C@H]3O)CC[C@]3(C)C(=CCC4[C@@]5(C)CC[C@H](O[C@H]6O[C@H](CO)[C@@H](O)[C@H](O[C@@H]7O[C@H](CO)[C@@H](O)[C@H](O)[C@H]7O)[C@H]6O)C(C)(C)C5CC[C@]43C)[C@@H]2C1` (stereo partly specified), in test [1], the viability (% of control) is 84% [at 9.25 µM]. In addition, the viability, % of control in test [2] was 95.6% [at 9.25 µM].

For the molecule `O=S(=O)(NCc1cccc2ccccc12)c1cc(Cl)c(Oc2cccc(N3CCNCC3)c2)s1`, the Potency in test [1] is 2.59 µM (active); in test [2], 4.61 µM (active).

As for `Cc1cn2c(n1)Cc1ccc(Cl)cc1C(c1ccc(N)cc1)=N2`, the Potency is 14.6 µM (active) in test [1] and 18.4 µM (active) in test [2].

As for `CC[C@H](C)/C=C(C)/C=C/C1=CC2=C(Cl)C(=O)[C@](C)(O)[C@H](OC(C)=O)[C@H]2CO1`, the Potency in test [1] was 12.8 µM (active); in test [2], 7.18 µM (active).

For `COc1cc(O)cc(O[C@@H]2O[C@H](CO)[C@@H](O[C@@H]3OC[C@](O)(CO)[C@H]3O)[C@H](O)[C@H]2O)c1OC`, the Potency entry in test [1] and in test [2] was “inactive” each time.

Regarding `Cc1cc(Nc2cc(C)c(C#N)c(NC(C)CCCC(C)(C)O)n2)n[nH]1` (stereo unspecified), the Potency in test [1] is 0.259 µM (active); in test [2], 0.411 µM (active).

Consider `CC1(C)CC[C@]2(C(=O)O[C@@H]3O[C@H](CO)[C@@H](O)[C@H](O)[C@H]3O)CC[C@]3(C)C(=CCC4[C@@]5(C)C[C@@H](O)[C@H](O)C(C)(C)C5[C@H](O)C[C@]43C)[C@@H]2[C@@H]1O` (stereo partly specified), for which the Potency result in test [1] and in test [2] was “inactive” throughout.

`CC(=O)OC1(C)CC(O)C2(O)C=COC(OC3OC(CO)C(O)C(O)C3O)C12` (stereo unspecified): the Potency result in test [1] and in test [2] was “inactive” in each case.

Consider `CC1(C)CC[C@]2(C(=O)O[C@@H]3O[C@H](CO)[C@@H](O)[C@H](O)[C@H]3O)CC[C@]3(C)C(=CCC4[C@@]5(C)CC[C@H](O[C@@H]6O[C@H](C(=O)O)[C@@H](O)[C@H](O)[C@H]6OC6OC(CO)C(O)C(O)C6O)C(C)(C)C5CC[C@]43C)[C@@H]2C1` (stereo partly specified), for which, in test [1], the viability (% of control) was 89.4% [at 9.25 µM]. In addition, in test [2], the viability, % of control was 91% [at 9.25 µM].

Consider `C=C[C@H]1[C@H](O[C@@H]2O[C@H](CO)[C@@H](O)[C@H](O)[C@H]2O)OC=C(C(=O)OC)[C@H]1C[C@@H]1N[C@H](C(=O)O)Cc2c1[nH]c1ccccc21`, for which the Potency result in test [1] and in test [2] was “inactive” each time.

Turning to `CC(CCc1ccccn1)(CCc1ccccn1)C(=O)c1ccccc1`, the Potency entry in test [1] and in test [2] was “inactive” in each case.

Take `COC(=O)[C@@H](O)[C@H]1[C@@]2(C)CC3(O)[C@@H](C(=O)[C@H]2O)[C@]24O[C@]25CC(=O)O[C@@H](c2ccoc2)[C@]5(C)CCC4[C@]13C` (stereo partly specified): the Potency entry in test [1] and in test [2] was “inactive” each time.

For `C=C1C[C@]23C[C@H]1CC[C@H]2C1=C[C@H]2OC(=O)[C@@](C)([C@H]1[C@@H]3C(=O)O)[C@H]2O`, the Potency result in test [1] and in test [2] was “inactive” in each case.

As for `OC[C@H]1O[C@@H](Oc2cc(O)c3c(c2)O[C@@H](c2ccc(O)cc2)[C@H](O)C3)[C@H](O)[C@@H](O)[C@@H]1O`, the Potency entry in test [1] and in test [2] was “inactive” throughout.

As for `C[C@@H]1CC[C@]2(C(=O)O)CC[C@]3(C)C(=CCC4[C@@]5(C)C[C@@H](O)[C@@H](O)C(C)(C)C5CC[C@]43C)C2[C@]1(C)O` (stereo partly specified), the Potency entry in test [1] is “inactive”. Moreover, in test [2], the Potency was 3.55 µM (active).

On to `C=C1C(=O)O[C@@H]2C3C(=C(C)[C@@H](O)[C@@H](OC(=O)/C(=C/C)COC(C)=O)[C@@H]12)C(=O)[C@H]1O[C@@]31C` (stereo partly specified), for which the Potency in test [1] is 2.82 µM (active); in test [2], 3.55 µM (active).

For `C=C1C(=O)O[C@@H]2C[C@@]3(C)CCCC(=C)[C@]3(O)C[C@H]12`, the Potency in test [1] is 5.8 µM (active); in test [2] it was 2.59 µM (active).

Consider `C=C1CCC2C(C(C)(C)O)CCC2(C)CC(O)C(=C)CCC1O` (stereo unspecified), for which the Potency in test [1] is 9.04 µM (active); in test [2], 11.4 µM (active).

Take `CCOC(=O)C(CCc1ccccc1)NC(C)C(=O)N1C(=O)N(C)CC1C(=O)O` (stereo unspecified): the Potency result in test [1] and in test [2] was “inactive” in each case.

As for `CC(C)(CC(=O)N1CCCC1)NCC(=O)N1C[C@@H](F)C[C@H]1C#N`, the Potency entry in test [1] and in test [2] was “inactive” each time.

For the molecule `CC(C)CC1NC(=O)C(C(C)c2ccccc2)NC(=O)C(C(C)C)NC(=O)C(C)NC(=O)CCCNC(=O)C(Cc2c[nH]c3ccccc23)NC(=O)C(C)NC1=O` (stereo unspecified), the Potency result in test [1] and in test [2] was “inactive” in each case.

Turning to `CC1(C)CCC2(CC1)N[C@@H](C(=O)N[C@@H]1CC[C@@H](C(N)=O)OC1)[C@H](c1ccnc(Cl)c1F)[C@]21C(=O)Nc2cc(Cl)ccc21`, the Potency in test [1] is 16 µM (active); in test [2], 5.68 µM (active).

On to `Cc1cc(NC(=O)c2cccc(NC(=O)/C=C/CN(C)C)c2)ccc1Nc1nccc(-c2cccnc2)n1`, for which the Potency is 2.06 µM (active) in test [1] and 2.31 µM (active) in test [2].
